Source: PubChem
In the library only some 12% were active in any assay of this set; here they are far more common.
NS1 inh = inhibitors of influenza NS1 protein function; Potency, µM (doses to about 46.1 µM), for inactives: at the top dose activity, positive = more growth; 0.4% of 270,000 active; AID 2326; calls by dose curve; further: actives are rising curves; nearly all actives have a fitted effect of over 50% in size
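In this qHTS, NS1 from influenza A is expressed in budding yeast, where it slows growth. Cells are switched from glucose to 2% galactose medium (pH 6.0, -URA), treated with compound, and growth recovery is read at OD600.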
Pf growth 48h = P. falciparum growth inhibition at 48 hours (one generation); P. falciparum luciferase growth in erythrocytes, 48 h; 5.9% of 310,000 active; Potency, µM (highest dose often 28.7 µM), for inactives: at the top dose activity change, negative = inhibition, most hits filed as inhibitors; further: on the % scale 0 is the no-effect control and ±100 the full control effect
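Luciferase-expressing parasites in RBCs, 2% Hct / 0.1% parasitemia final; RPMI 1640 + 0.5% Albumax; 37 C, 5% CO2, one generation; luminescence read-out, lower signal = inhibition.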
AMA1-RON2 inh = disrupts binding of P. falciparum AMA1 to RON2 | AlphaScreen AMA1-biotinylated RON2 peptide binding | Potency, µM (series often up to 58.2 µM), without a hit: at the top dose activity change, negative = inhibition, hits mostly inhibitors | 0.2% of 360,000 active;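 further: 0% = vehicle wells and -100% = peptide control; nearly all actives have a fitted effect of over 45% in size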
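AMA1 (3D7) with his tag at 25 nM final met compounds first, then biotinylated RON2 peptide at 25 nM; detection used donor plus acceptor beads, 10 µg/mL apiece, read by AlphaScreen after 30 min at room temperature.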
Pf growth 96h = inhibits malaria parasite growth, 96 h | Potency, µM (highest dose often 28.7 µM), without a hit: at the top dose activity change, negative = inhibition, hits mostly inhibitors | P. falciparum luciferase reporter growth, 96 h | 6.9% of 320,000 active; further: on the % scale 0 is the no-effect control and ±100 the full control effect
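Plates of compound plus infected erythrocytes (2% hematocrit, 0.05% parasitemia final) incubate 96 hours, 37 C, 5% CO2. Detection reagent added; reduced luminescence from the parasites' luciferase reporter flags inhibition.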
SARS PLP yeast = inhibitors of SARS-CoV papain-like protease in yeast | S. cerevisiae expressing SARS-CoV PLpro, growth rescue | Potency, µM (highest dose often 32.9 µM), for the others: at the highest dose activity, positive = growth rescue, hits mostly activators | 0.19% of 330,000 active | AID 485353; calls by dose curve; further: 0% is about no effect; nearly all actives have a fitted effect of over 55% in size
HCV inhibitor = blocks hepatitis C virus; 3.4% of 340,000 active; Huh7.5.1 HCVcc-Cre infection, luciferase reporter, 44 h; Potency, µM (titrated, usually from 41.8 µM), for inactives: at the top dose activity change, negative = inhibition, hits mostly inhibitors; AID 651820; further: on the % scale 0 is the no-effect control and ±100 the full control effect
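Antiviral activity was scored by luciferase reporter output from cells infected with HCVcc-Cre (~0.5 moi) in presence of compound, 44 h infection period, cells seeded 1,000/well 4 h prior.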
* = called active by the depositor; ? = inconclusive; / = no result given; [ ] = dose if it differs, or a comment. Unless noted, the call rests on the fitted dose curve; in most records, active means well fitted curve in the direction sought with a large enough effect; inconclusive means small, poorly fitted or top-dose-only effect, or another doubt; inactive means no such curve, though single readings can be large; an effect the other way counts as inactive or inconclusive. Potency means the concentration at half of the fitted maximal effect.

SMILES | NS1 inh | Pf growth 48h | AMA1-RON2 inh | Pf growth 96h | SARS PLP yeast | HCV inhibitor
CCCCc1cc(=O)oc2cc(C)cc(OCC(=O)NCc3ccncc3)c12 | -4.7% | ? | 1.6% | 2.33µM* | 12.6% | -14.2%
Cc1cccn2c(=O)c3cc(C(=O)NCCN4CCOCC4)c(=N)n(CCCN4CCOCC4)c3nc12 | -6.6% | 2.94µM* | 43.8% | 0.5% | 0.6% | ?
O=C(NCC1CCCO1)c1cc2ccccc2nc1Cl (configuration not stated) | / | 93.6% | -3.3% | 102.3% | -5.2% | 16.1%
CCC1CCCCN1Cc1nc2c(c(=O)n(C)c(=O)n2C)n1Cc1ccccc1 (configuration not stated) | -88.8% | ? | -2.3% | 7.38µM* | -6.7% | -25.3%
Cc1ccc(NC(=O)CSc2nnc(C3CC3)n2C)cc1S(=O)(=O)N1CCCCC1 | / | 13.1µM* | 5.1% | ? | 5.4% | ?
C#CCOCCOCCOCCNc1nc(N2CCN(C(=O)CCCCCCCCCCNC(=O)[C@H](CCCCN)n3cc(CCO)nn3)CC2)nc(N2CCN(C(=O)CCCCCCCCCCNC(=O)[C@H](CCCN=C(N)N)n3cc(C[C@@H](C)CC)nn3)CC2)n1 | / | 11.7µM* | ? | 4.65µM* | 0.0% | ?
CC(=O)NC12CC3CC(C1)CC(C(=O)NCc1ccc(C)cc1)(C3)C2 | 20.3% | -0.9% | 15.8% | -3.0% | 0.6% | -10.6%
Cc1ccc(S(=O)(=O)CCC(=O)Nc2ccc(F)cc2)cc1 | -2.8% | ? | -2.0% | 8.5%[5.75 µM] | 15.0% | 13.8%
CCC(C)NC(=O)c1ccc(CSCc2ccccc2Cl)o1 (configuration not stated) | -40.5% | 7.38µM* | -5.9% | 18.3% | -0.2% | ?
COCCn1c(Sc2nc(C)cs2)nc2c1c(=O)[nH]c(=O)n2C | 2.7% | -21.9% | 13.1% | 13.1µM* | 0.7% | ?
O=c1nc(Oc2ccccc2)nc2ncccn12 | / | / | 1.1% | / | / | /
[O-]C(=C(C(=S)Nc1cccc2ccccc12)[n+]1cccc(CO)c1)c1ccc(Cl)s1 | / | / | -11.1% | / | / | 7.94µM*
CCCc1nc(SCC(=O)N2CCc3ccccc32)c2c(=O)n(C)c(=O)n(C)c2n1 | 2.7% | 18.1% | / | -0.8% | 0.7% | 6.1%
CCOC(=O)c1c(/C=N/Nc2ccccc2)c2sc(C)cc2n1C | / | 9.28µM* | / | ? | -15.9% | /
COc1ccc(C(C)C)cc1S(=O)(=O)N1CCN(C)CC1 | -0.1% | / | 0.3% | 11.7µM* | 4.2% | 23.1%
CCN(CC)c1nc(-c2ccccn2)nc(-c2ccccc2)c1C#N | / | ? | 44.7% | 4.15µM* | 12.3% | 6.31µM*
C=CCN(CC=C)C(=O)c1cc2ccccc2c(=O)o1 | 0.0% | 2.5% | -12.3% | -16.7% | 20.1% | 10.7%
O=C(CNC(=O)c1ccc(Br)o1)OCC(=O)c1cccc([N+](=O)[O-])c1 | 1.6% | -4.3% | 16.3% | ? | -1.0% | -18.9%
N#CCC(=O)Nc1ccc(C(=O)OCC(=O)c2ccc3c(c2)NC(=O)CO3)cc1 | / | 13.1µM* | -18.4% | ? | -6.3% | 1.3%
Cc1nn(C)c(C(=O)Nc2ccn(C34CC5CC(CC(C5)C3)C4)n2)c1[N+](=O)[O-] | -9.6% | ? | ? | ? | 18.9% | 7.9%
CC[N+](CC)(CC#Cc1ccccc1)CC#Cc1ccccc1 | -2.0% | 1.47µM* | -11.6% | ? | 1.2% | -6.4%
O=C(CSc1nc2ccccc2s1)c1sc2sc3ccccc3[n+]2c1O | 2.2% | / | / | / | / | /
CCC(=NCc1cccnc1)c1c(O)n(-c2ccccc2C)c(=O)[nH]c1=O | 2.4% | -17.3% | -19.2% | ? | 0.2% | 4.0%
CCCCCC(=O)Nc1ccc(N2CCOCC2)c(S(=O)(=O)Nc2ccc(OC)cc2)c1 | / | 14.7µM* | 1.0% | ? | / | ?
Cc1ccc(Cn2c(CN(C)Cc3ccccc3)nc3c2c(=O)n(C)c(=O)n3C)cc1 | -97.8% | ? | 16.6% | / | -6.1% | ?
SMILES | NS1 inh | Pf growth 48h | AMA1-RON2 inh | Pf growth 96h | SARS PLP yeast | HCV inhibitor
O=C(c1ccc(S(=O)(=O)N2CCOCC2)cc1)N(c1cccc(Cl)c1)C1C=CS(=O)(=O)C1 (configuration not stated) | / | ? | 0.5% | -28.5% | -0.1% | -14.3%
CC(=O)c1ccc(NC(=O)CN2CCOCC2)cc1 | 5.9% | 17.1% | -4.2% | 13.1µM* | 1.7% | -5.3%
CCn1c(C)[n+](CCOCC[n+]2c(C)n(CC)c3cc(Cl)c(Cl)cc32)c2cc(Cl)c(Cl)cc21 | -1.4% | / | 6.8% | 10.4µM* | -7.9% | 21.0%
O=C(CSc1cccc(C(F)(F)F)c1)Nc1cc(S(=O)(=O)N2CCCC2)ccc1Cl | 15.6% | ? | 5.7% | ? | 17.7% | ?
CCOC(=O)c1c(C)n(C)c2ccc(OC)c(NC(=O)CN3CCN(Cc4ccccc4)CC3)c12 | -4.4% | 10.4µM* | -1.3% | 25.8% | 4.5% | ?
Cc1cc(C)n(-c2nc(Nc3ccccc3)nc(-n3nc(C)cc3C)n2)n1 | -17.1% | ? | 8.5% | -0.3% | -3.9% | -8.8%
CC(C)c1ccc(NC(=O)c2n[nH]c(=O)c3ccccc23)cc1 | / | 107.8% | 21.0% | 8.28µM* | 1.5% | 13.4%
CN(C)CCC(=O)[C@@]1(O)CC[C@H]2[C@H]3CC=C4C[C@@H](O)CC[C@]4(C)[C@H]3CC[C@]21C | -15.4% | / | / | / | / | /
COc1ccc(/C=C/C(=O)c2ccccc2O)cc1CN1CCOCC1 | 1.7% | / | -25.8% | 10.4µM* | 2.3% | ?
O=C(NCCc1ccc(C(F)(F)F)cc1)C1CC(=O)N(c2ccc3c(c2)OCCO3)C1 (configuration not stated) | / | ? | -0.6% | -2.5% | 0.1% | -22.5%
C=C1C(O)[C@@H]2O[C@]3(CC[C@H](/C=C/C(C)[C@@H]4CC(C)=CC5(O[C@H](C[C@@](C)(O)CO)CCC5O)O4)O3)CC[C@H]2O[C@@H]1C(O)CC(C)[C@H]1OC2(CCCCO2)CCC1C (some centres not stated) | / | / | 39.4% | / | -1.7% | 1.41µM*
O=C(COCC(=O)N/N=C/c1ccccc1F)N/N=C/c1ccccc1F | 6.3% | -13.5% | -0.1% | 9.28µM* | 7.8% | 5.1%
COc1cc(NC(C)CCCN)c2ncccc2c1 (configuration not stated) | / | 0.415µM* | 28.0% | 0.329µM* | / | ?
CC(C)C(=O)NNC(=O)c1c(O)c2ccccc2[nH]c1=O | -36.1% | 11.7µM* | 18.0% | ? | 2.9% | 6.1%
CCOc1ccc(NC(=O)Cn2nnc(C(=O)NCc3ccc4c(c3)OCO4)c2N)cc1 | 2.0% | 20.7% | -10.8% | 0.1% | 1.6% | -5.9%
N#CCc1c(C#N)c(N)nc(Nc2ccccc2)c1C#N | 0.5% | -11.5% | -13.6% | -9.1% | 1.5% | 5.5%
COC(=O)CCCC1=CC2=CC(=O)C(C)(OC(=O)c3cccs3)C(=O)C2=CN1Cc1ccco1 (configuration not stated) | 7.3% | ? | -16.4% | ? | 2.0% | -12.1%[8.37 µM]
